JMJD2A Tudor inh: JMJD2A Tudor domain (human) inhibition | AlphaScreen JMJD2A-Tudor / H3K4me3 peptide binding | Potency, µM (series often up to 114 µM), for the others: top-dose activity change, negative = inhibition, most hits filed as inhibitors | 390,000 compounds, 4.4% hits | AID 504339; note: % is set by controls: 0 for no effect and ±100 for the full control effect; nearly all actives have a fitted effect of over 50% in size
Target sequence (O75164 whole entry, looked up, the tested form may be a part): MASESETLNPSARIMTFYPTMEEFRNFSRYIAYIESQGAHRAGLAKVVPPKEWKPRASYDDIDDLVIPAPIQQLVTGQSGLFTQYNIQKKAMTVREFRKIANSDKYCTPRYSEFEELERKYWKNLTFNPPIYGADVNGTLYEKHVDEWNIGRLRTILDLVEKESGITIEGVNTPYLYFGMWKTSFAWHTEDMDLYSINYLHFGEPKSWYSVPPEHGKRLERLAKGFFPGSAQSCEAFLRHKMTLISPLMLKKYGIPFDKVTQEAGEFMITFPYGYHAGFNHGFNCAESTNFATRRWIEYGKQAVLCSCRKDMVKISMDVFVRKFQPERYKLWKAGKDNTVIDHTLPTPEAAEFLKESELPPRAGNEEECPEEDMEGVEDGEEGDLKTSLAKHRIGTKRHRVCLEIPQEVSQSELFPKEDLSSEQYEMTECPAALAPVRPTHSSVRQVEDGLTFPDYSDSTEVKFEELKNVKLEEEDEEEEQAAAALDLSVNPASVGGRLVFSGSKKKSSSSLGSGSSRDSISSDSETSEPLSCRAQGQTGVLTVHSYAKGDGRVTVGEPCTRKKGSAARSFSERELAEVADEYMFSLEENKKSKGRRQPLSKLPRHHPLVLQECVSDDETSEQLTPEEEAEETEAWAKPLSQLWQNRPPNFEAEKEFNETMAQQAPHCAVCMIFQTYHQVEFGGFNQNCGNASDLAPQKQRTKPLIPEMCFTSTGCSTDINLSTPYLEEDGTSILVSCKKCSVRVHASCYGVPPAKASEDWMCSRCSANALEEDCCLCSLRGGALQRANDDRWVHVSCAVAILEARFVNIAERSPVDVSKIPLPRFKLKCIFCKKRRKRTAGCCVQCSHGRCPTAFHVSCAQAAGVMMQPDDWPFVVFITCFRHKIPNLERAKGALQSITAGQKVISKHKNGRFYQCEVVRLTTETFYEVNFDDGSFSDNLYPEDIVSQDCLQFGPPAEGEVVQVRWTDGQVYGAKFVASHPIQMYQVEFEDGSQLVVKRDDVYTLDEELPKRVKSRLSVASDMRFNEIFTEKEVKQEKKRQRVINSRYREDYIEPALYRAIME
Sfp inh: inhibitors of Bacillus subtilis Sfp phosphopantetheinyl transferase | Q9F4F7 | Biochemical Sfp PPTase activity, qHTS | Potency, µM, inactives show largest response in the series, negative = inhibition, most hits filed as inhibitors | 310,000 compounds, 3.5% hits | AID 1490;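 note: the enzyme is Sfp with the accession as filed and its product quenches rhodamine fluorescence; 0% = enzyme reaction without inhibitor and -100% = no enzyme wells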
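Fluorescence-quenching assay: 15 nM Sfp-PPTase preincubated 15 min at room temperature with compound, then 5 uM rhodamine-CoA and 12.5 uM BHQ-2-labelled YbbR peptide added. Fluorescence (ex 525/em 598 nm) read at start and after 30 min; difference gives rate.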
G9a block: inhibitors of human histone lysine methyltransferase G9a; Q96KQ7; G9a H3K9 monomethylation, AlphaScreen, 2 h; Potency, µM (highest dose often 102 µM), without a hit: top-dose activity, negative = inhibition, actives largely listed as inhibitors; 350,000 compounds, 8.8% hits; note: % is set by controls: 0 for no effect and ±100 for the full control effect; nearly all actives have a fitted effect of over 75% in size
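Methyltransferase reactions run at room temperature for 2 h (20 nM enzyme, 500 nM biotin-H3K9 peptide, 20 uM SAM) after a 15 min compound preincubation; product detected by AlphaScreen beads and anti-H3K9me1 antibody.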
BAZ2B inh: inhibitors of human BAZ2B bromodomain; Q9UIF8; AlphaScreen BAZ2B-H3K14Ac peptide displacement; Potency, µM (highest dose often 114 µM), inactives show top-dose activity change, negative = inhibition, most hits filed as inhibitors; 360,000 compounds, 4.4% hits; AID 504333; note: % is set by controls: 0 for no effect and ±100 for the full control effect; nearly all actives have a fitted effect of over 60% in size
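AlphaScreen displacement: compounds (up to 110uM) incubated 30 min at room temperature with a preformed 50 nM BAZ2B/50 nM biotinylated H3K14Ac peptide complex in PBS pH 7.4 with Tween-20. Donor and acceptor beads at 10 ug/mL final added, 20 min light-protected before reading.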
HP1b binding inh: blocks HP1-beta chromodomain binding to methylated histone tails | Potency, µM (doses to about 114 µM), for the others: at the highest dose activity change, negative = inhibition, hits mostly inhibitors | 390,000 compounds, 0.56% hits | AID 540317 | AlphaScreen HP1-beta / biotin-H3K9me3 peptide binding; note: nearly all actives have a fitted effect of over 70% in size
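HP1-beta protein (50 nM final) preincubated 30 min at room temperature with biotinylated H3(1-18)K9me3 peptide (50 nM) in PBS pH 7.4, 0.01% Tween-20, then compound added for 30 min. AlphaScreen streptavidin donor/nickel chelate acceptor beads (10 ug/mL final), 30 min dark, luminescence read.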
L3MBTL1 block: inhibitors of human L3MBTL1; Q9Y468; Potency, µM (titrated, usually from 57.1 µM), without a hit: at the top dose activity, negative = inhibition, most hits filed as inhibitors; 230,000 compounds, 0.66% hits; AlphaScreen L3MBTL1–H3K9me1 peptide binding; note: % is set by controls: 0 for no effect and ±100 for the full control effect; nearly all actives have a fitted effect of over 60% in size
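AlphaScreen assay: L3MBTL1 (50 nM final) was preincubated 30 min at room temperature with biotinylated H3(1-15)K9me1 peptide (75 nM final), then 30 min with library compounds; streptavidin donor and nickel chelate acceptor beads (10 ug/mL final) added, 30 min dark.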
* marks the source's active call; other numbers are inactive results; u = inconclusive; x = no result shown; [ ] = dose if it differs, or a comment. The list is not random: actives were taken first. Their share in the collection is about 12%. Calls come from the whole dose curve; as a rule, active = well fitted curve in the direction sought with a large enough effect; inconclusive = small, poorly fitted or top-dose-only effect, or another doubt; inactive = no such curve, though single readings can be large; an effect the other way counts as inactive or inconclusive. Potency is the fitted concentration of half-maximal effect.

SMILES	JMJD2A Tudor inh	Sfp inh	G9a block	BAZ2B inh	HP1b binding inh	L3MBTL1 block
COC(=O)c1[nH]c2ccccc2c1CN1CCOCC1	-15.3%	17.3%	1.7%[0.501 µM]	-17.9%	12.3%	5.3%[2.29 µM]
COc1ccc2nc3cc(Cl)ccc3c(Nc3cc(C(C)C)c(O)cc3C)c2c1	u	50.1µM*	-25.6%[59 µM]	u	-32.9%	u
Cn1cncc1CNc1ncnc2ccc(-c3ccc4c(c3)OCO4)cc12	56.2µM*	x	x	x	x	x
O=C(COc1coc(CN2CCc3ccccc3C2)cc1=O)N1CCOCC1	-4.3%	x	44.7µM*	0.3%	37.5%	-10.8%
Cc1c(OCC(=O)NC(Cc2ccc(Cl)cc2)C(=O)O)ccc2c1oc(=O)c1ccccc12 (stereo not given)	-29.9%	1.7%	-0.8%[12.7 µM]	56.2µM*	14.2%	x
CC(=O)N1CCN(CC(=O)c2ccc(Br)cc2)CC1	-12.0%	-4.0%	2µM*	-3.5%	61.1%	7.5%
Cc1nnc(SCc2ccccc2Cl)c2cc3sccc3n12	0.7%	x	u	u	62.3%	x
CCC1CCCCN1C(=O)c1ccc(OC)c(OC2CCN(C(C)C)CC2)c1 (stereo not given)	-9.1%	9.6%	x	-3.7%	18.7%	x
CN(CC(=O)Nc1ccccc1C(F)(F)F)Cc1c(O)ccc2ccccc12	79.4µM*	-6.2%	7.94µM*	u	-29.7%	x
Cc1cc(C)n2nc(C(=O)OCC(=O)c3ccccc3Cl)nc2n1	-9.0%	x	u	-0.6%	32.1%	1.9%
CCn1c(SCC(=O)NC2CCCCC2)nnc1-c1cccnc1	-8.8%	12.8%	16.7%	-1.6%	8.7%	x
O=c1cc(-c2ccccc2)[nH]c2[nH]n(-c3ccccc3)c(=O)c12	-30.8%	2.7%	44.7µM*	u	-7.6%	-4.3%
CC(=O)NNS(=O)(=O)c1ccc(-c2cc(C(F)(F)F)n(C)n2)s1	0.7%	-10.2%	x	23.8%	9.8%	64.7%
CCNS(=O)(=O)c1ccc(CCC(=O)Nc2ccc3c(c2)OCCO3)cc1	3.3%	-3.5%	x	-2.1%	29.3%	6.0%
COc1ccc2cc(C3CC(c4ccco4)=NN3C(=O)CCC(=O)O)c(Cl)nc2c1 (stereo not given)	-16.4%	50.1µM*	u	-23.6%	15.9%	-6.6%
CCOC(=O)c1sc2nc3c(SCCC#N)cc(C(=O)c4cc(F)ccc4O)cn3c(=O)c2c1C	-26.0%	-1.3%	u	-23.3%	13.3%	-6.4%
COC(=O)C1=C(C)N(Cc2ccccc2)C(=NCC(C)C)N[C@H]1c1cccc(C(F)(F)F)c1	35.5µM*	x	x	x	13.2%	12.0%
CCCCCN(C(=O)CCC(=O)OCC(=O)N1CCC(C)CC1)c1c(N)n(CCCC)c(=O)[nH]c1=O	-0.7%	x	u	9.5%	16.3%	34.0%
Cc1cccc(Cc2c(C)nc3nc(SCC(=O)NCc4ccco4)nn3c2C)c1	-25.0%	44.7µM*	u	u	-4.3%	0.1%
N#Cc1c(NC(=O)CCC(=O)O)sc2c1CCCCC2	44.7µM*	20µM*	44.7µM*	u	u	-9.6%
Cc1ccc(-c2nc(S(=O)(=O)c3ccc(C)cc3)c(SCC(=O)NCC3CCCO3)o2)cc1 (stereo not given)	-3.6%	2.6%	44.7µM*	-1.9%	18.7%	x
CN(C)S(=O)(=O)c1ccc(Cl)c(NC(=O)COC(=O)c2ccc3c(c2)NC(=O)CS3)c1	-8.2%	25.1µM*	u	-4.8%	9.0%	-5.7%
COc1cc([C@@H]2OC[C@@H]3[C@H]2CO[C@@H]3c2ccc3c(c2)OCO3)ccc1O	-21.4%	x	x	x	31.6%	-1.3%
O=C(NN1C(=O)NC2(CCCCC2)C1=O)c1ccc(-c2ccccc2Cl)o1	-8.2%	x	0.3%[2.33 µM]	-23.7%	26.0%	-10.6%
COc1cc2c(cc1OC)CN(Cc1cc(=O)oc3cc(C)c(C)cc13)CC2	-22.2%	-9.2%	7.94µM*	-9.0%	34.6%	-8.6%
SMILES	JMJD2A Tudor inh	Sfp inh	G9a block	BAZ2B inh	HP1b binding inh	L3MBTL1 block
COc1ccc(CN2C(=O)CN=C2Nc2cccc(C)c2C)cc1	-23.2%	8.7%	56.2µM*	u	23.9%	1.4%
CCCC(=O)c1ccc2c(c1)OCCO2	17.9%	-4.6%	u	0.9%	29.4%	x
Cc1ccc(C(=O)N/C(=C/c2ccco2)C(=O)NC2CCS(=O)(=O)C2)cc1 (stereo not given)	-17.0%	8.1%	u	-14.7%	32.4%	6.7%
CCCCOc1ccc(C(=O)N(Cc2ccco2)Cc2ccco2)cc1	u	x	-29.5%[59 µM]	-7.9%	11.5%	x
CCOC(=O)c1cc(S(=O)(=O)N2CCN(c3ccccc3F)CC2)[nH]n1	-29.7%	x	15.8µM*	u	11.2%[57 µM]	x
COc1cc(/C=C2\SC(=O)N(CC(=O)Nc3cccc(C)c3)C2=O)cc([N+](=O)[O-])c1O	17.8µM*	1.2%	14.1µM*	39.8µM*	28.2µM*	x
CCC1CCC(c2nnc(-c3ccc([N+](=O)[O-])cc3)o2)CC1 (stereo not given)	-33.3%	-1.6%	10µM*	u	-10.7%	-15.3%
CSc1nnc(C(C)(C)C)c(=O)n1/N=C/c1ccccc1	-3.3%	6.0%	u	-3.9%	30.5%	3.2%
Cc1cccc(Nc2cc(C)c3c(O)cccc3n2)c1C	44.7µM*	u	50.1µM*	39.8µM*	-2.8%	-10.1%
Nc1cccc2cc(S(=O)(=O)O)ccc12	50.1µM*	x	x	x	-8.1%[57 µM]	x
Cc1ccccc1NC(=O)COC(=O)CCc1nc2ccccc2c(=O)[nH]1	-10.2%	14.4%	44.7µM*	-2.6%	48.9%	5.3%
c1nc(NCCN2CCOCC2)c2sc3nc(N4CCOCC4)c4c(c3c2n1)CCC4	-15.7%	7.3%	50.1µM*	0.9%	27.6%	-0.6%
CCOC(=O)/C(C)=N/NC(C)=O	x	-2.3%	x	x	x	x
CC(=O)c1cccc(NC2c3ccccc3C(=O)N2Cc2ccco2)c1 (stereo not given)	-23.0%	6.0%	-6.1%	-23.9%	48.1%	-1.0%
Oc1ccc(N2CCN(C(c3ccc(Cl)cc3)c3nnnn3Cc3ccc(F)cc3)CC2)cc1 (stereo not given)	39.8µM*	x	x	x	u	x
CCOc1ccccc1-n1c(SCC(=O)N(CC)CC)nnc1-c1ccccn1	-8.5%	2.5%	0.1%[59 µM]	u	33.7%	-5.0%
CC(C)CN(C(=O)COC(=O)c1ccc2c(c1)NC(=O)CS2)C1CCS(=O)(=O)C1 (stereo not given)	9.5%	50.1µM*	u	11.8%	u	-0.3%
CCOC(=O)c1sc2nc3c(SCCC(=O)O)cc(C(=O)c4cc(OC)ccc4O)cn3c(=O)c2c1C	14.1µM*	-22.5%	11.2µM*	35.5µM*	-12.4%	u
Cc1ccc(C(=O)Nc2ccc3oc(-c4cc(Br)ccc4Cl)nc3c2)cc1	u	x	-27.2%[59 µM]	0.7%	16.7%	x

Assay outcomes deposited in PubChem BioAssay by National Center for Advancing Translational Sciences (NCATS).
